A short description of experiment [1]: ATG_GLI_CIS: Attagene CIS-FACTORIAL HepG2 Assay for human Zinc Finger Protein GLI1 (AID 2282945). Particulars: HepG2, Attagene cis-factorial reporter mRNA, GLI element; actives raise or lower the signal. The procedure, abridged:
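Bidirectional curve fits relative to DMSO, using reporter mRNA levels from RT-PCR plus capillary electrophoresis. Cells were HepG2 transiently carrying cis-regulated reporter constructs, harvested 24 h after dosing.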

Experiment [2] has as its target Bile acid receptor (Homo sapiens) (UniProt Q96RI1). Kind of experiment: ATG_IR1_CIS: Attagene CIS-FACTORIAL HepG2 Assay for human Nuclear Receptor Subfamily 1 Group H Member 4 (NR1H4), IR1 submotif (AID 2282946). Particulars: IR1 reporter transcription, actives raise or lower the signal. The procedure, abridged: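 Cells (human HepG2) carry transiently transfected cis-promoter reporter transcription units. Compounds are incubated 24 h, total RNA is reverse-transcribed and amplified, and labelled fragments are resolved by capillary electrophoresis. Curves use DMSO as baseline.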

Experiment [3] is described as follows: ATG_GRE_CIS: Attagene CIS-FACTORIAL HepG2 Assay for human Glucocorticoid Response Elements (GRE) (AID 2282947). To be noted: HepG2 GRE cis-reporter, Attagene multiplex mRNA; actives raise or lower the signal. An outline of the steps:
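Transient MRTU transfection of human HepG2 liver cells; cis-regulated reporters report endogenous factors. 24 h dosing → RNA isolation → RT-PCR → 6-FAM primer extension → HpaI cut → CE fragment analysis. Bidirectional fit, DMSO negative control.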

The nature of experiment [4]: ATG_ISRE_CIS: Attagene CIS-FACTORIAL HepG2 Assay for human Interferon Regulatory Factor 1 (IRF1) binding to an Interferon-Stimulated Response Element (ISRE) (AID 2282948). Particulars: HepG2 ISRE cis-reporter (Attagene), mRNA transcription readout; actives raise or lower the signal. An outline of the steps: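 Cell-based cis-reporter assay; HepG2; 24 h exposure; reporter mRNA by RT-PCR plus capillary electrophoresis fluorescence; activity in either direction scored relative to DMSO.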

Experiment [5] is described as follows: ATG_M_32_CIS: Attagene CIS-FACTORIAL HepG2 Assay for M32 Transcription Factor (Internal Marker) (AID 2282949).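 Also: background control marker of the multiplexed CIS panel rather than a real target.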 Particulars: HepG2 Attagene cis-factorial M32 reporter, mRNA; actives raise or lower the signal. An outline of the steps:
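Fluorescent capillary electrophoresis peaks of HpaI-digested, FAM-labelled RT-PCR reporter products give the signal. Source: transiently transfected human liver HepG2 cells, 24 h after chemical dosing; bidirectional fitting against DMSO.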

Experiment [6] in a line: ATG_M_06_CIS: Attagene CIS-FACTORIAL HepG2 Assay for M06 Transcription Factor (Internal Marker) (AID 2282950). Particulars: HepG2 Attagene CIS-FACTORIAL M06 internal marker reporter; actives raise or lower the signal. The procedure, abridged:
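Fluorescence-labelled RT-PCR products from cis-promoter reporter units, cut with HpaI and resolved by capillary electrophoresis, give the signal. Cells are human HepG2, dosed for 24 h. Serves as background control, fitted relative to DMSO.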

Experiment [7] addresses Hypoxia-inducible factor 1-alpha (Homo sapiens) (UniProt Q16665). The experiment is described as follows: ATG_HIF1a_CIS: Attagene CIS-FACTORIAL HepG2 Assay for human Hypoxia Inducible Factor 1 (HIF1A) (AID 2282951). Particulars: HepG2 Attagene cis-factorial HIF1a reporter transcription; actives raise or lower the signal. An outline of the steps: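 In this multiplexed cell assay, HepG2 cells bearing transfected cis reporters are dosed for 24 h and reporter mRNA is read by RT-PCR plus capillary electrophoresis; signal increases and decreases are both scored against DMSO.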

Experiment [8] addresses Hepatocyte nuclear factor 6 (Homo sapiens) (UniProt Q9UBC0). Kind of experiment: ATG_HNF6_CIS: Attagene CIS-FACTORIAL HepG2 Assay for human Hepatocyte Nuclear Factor 6 (HNF6) (AID 2282952). Particulars: HepG2 Attagene cis-factorial HNF6 reporter transcription; actives raise or lower the signal. An outline of the steps: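 Cells are HepG2 carrying transiently transfected cis-promoter reporter units. Treatment lasts 24 h, after which reporter transcripts are reverse-transcribed, amplified, FAM-labelled and sized by capillary electrophoresis. DMSO serves as baseline.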

Experiment [9] concerns the target Heat shock factor protein 1 (Homo sapiens) (UniProt Q00613). Kind of experiment: ATG_HSE_CIS: Attagene CIS-FACTORIAL HepG2 Assay for human Heat Shock Transcription Factor 1 (HSE) (AID 2282953). Particulars: HepG2 HSE cis-reporter, Attagene RNA transcription; actives raise or lower the signal. The procedure, abridged: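 After a 24 h incubation with test chemical, transfected HepG2 cells were harvested for RNA; reporter transcripts were measured by RT-PCR and capillary electrophoresis. Values reflect gain or loss of signal relative to DMSO.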

A short description of experiment [10]: ATG_MRE_CIS: Attagene CIS-FACTORIAL HepG2 Assay for human Metal Responsive Element (MRE) (AID 2282954). To be noted: HepG2 MRE cis-reporter transcription, Attagene multiplex; actives raise or lower the signal. An outline of the steps: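 Transient MRTU transfection of HepG2 (FuGene 6); 24 h dosing; total RNA → oligo(dT) RT, PCR, 6-FAM primer extension, HpaI cut, CE. Bidirectional fit vs DMSO.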

Experiment [11] is described as follows: ATG_PBREM_CIS: Attagene CIS-FACTORIAL HepG2 Assay for human Phenobarbital-responsive Enhancer Module (PBREM) (AID 2282955). To be noted: HepG2 PBREM cis-reporter, Attagene multiplexed transcription; actives raise or lower the signal. The procedure, abridged:
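After a 24 h incubation with test chemical, transfected HepG2 cells yield total RNA; reporter-specific RT-PCR products are fluorescently labelled, HpaI-digested and resolved by capillary electrophoresis against ROX size standards.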

Experiment [12] deals with Paired box protein Pax-6 (Homo sapiens) (UniProt P26367). The experiment is described as follows: ATG_Pax6_CIS: Attagene CIS-FACTORIAL HepG2 Assay for human Paired Box 6 (PAX6) (AID 2282956). To be noted: HepG2 CIS-FACTORIAL PAX6 reporter transcription, RNA readout; actives raise or lower the signal. An outline of the steps:
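Multiplexed cis-reporter HepG2 system; 24 h treatment; reporter mRNA read by RT-PCR/CE fluorescence; bidirectional fit vs DMSO.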

The nature of experiment [13]: ATG_PXRE_CIS: Attagene CIS-FACTORIAL HepG2 Assay for human Pregnane X Receptor Element (PXRE) (AID 2282957). To be noted: HepG2 Attagene CIS-FACTORIAL PXRE reporter, mRNA; actives raise or lower the signal. The procedure, abridged:
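Multiplexed cis-reporter assay in transiently transfected human HepG2 cells; 24 h chemical exposure. Reporter transcripts quantified by RT-PCR with fluorescent labeling and capillary electrophoresis.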

Experiment [14] is described as follows: ATG_PPRE_CIS: Attagene CIS-FACTORIAL HepG2 Assay for human Peroxisome Proliferator-activated Response Element (PPRE) (AID 2282958). To be noted: HepG2 PPRE cis-element reporter, Attagene transcription factor profiling; actives raise or lower the signal. An outline of the steps:
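Multiplexed reporter transcription units under cis-regulatory promoters were transfected into HepG2 cells to capture endogenous factor activity. A 24 h incubation preceded RNA isolation and fluorescent RT-PCR fragment analysis.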

Experiment [15] is described as follows: ATG_RORE_CIS: Attagene CIS-FACTORIAL HepG2 Assay for human RAR-related Orphan Receptor Element (RORE) (AID 2282959). To be noted: HepG2 Attagene cis-factorial RORE reporter, mRNA; actives raise or lower the signal. The procedure, abridged: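 Fluorescence intensity of reporter-specific cDNA fragments, separated by capillary electrophoresis, gives the signal. Source: HepG2 liver cells transiently transfected with cis-element reporters and exposed 24 h; DMSO-normalized bidirectional fit.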

The nature of experiment [16]: ATG_Sox_CIS: Attagene CIS-FACTORIAL HepG2 Assay for human SRY-box transcription factor (SOX) (AID 2282960). Particulars: HepG2 Attagene cis-factorial SOX reporter, mRNA; actives raise or lower the signal. An outline of the steps:
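After 24 h of chemical treatment, transfected HepG2 reporter cells are lysed for total RNA. Transcript levels come from RT-PCR with labelled primer extension and capillary electrophoresis, analysed bidirectionally versus DMSO.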

The target in experiment [17] is Transcription factor Sp1 (Homo sapiens) (UniProt P08047). Kind of experiment: ATG_Sp1_CIS: Attagene CIS-FACTORIAL HepG2 Assay for human Specificity Protein 1 (Sp1) (AID 2282961). To be noted: HepG2 Sp1 cis-reporter transcription, actives raise or lower the signal. An outline of the steps:
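Sp1-driven reporter mRNA, read as capillary electrophoresis fluorescence after RT-PCR, in transiently transfected HepG2 cells dosed for 24 h; signal change in either direction relative to DMSO.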

The nature of experiment [18]: ATG_SREBP_CIS: Attagene CIS-FACTORIAL HepG2 Assay for human Sterol Regulatory Element Binding (SREBP) (AID 2282962). To be noted: HepG2 Attagene cis-factorial SREBP reporter, mRNA; actives raise or lower the signal. The procedure, abridged: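 mRNA induction of transfected cis-promoter reporters in HepG2 cells, 24 h post-dose. Detection: RT-PCR with 6-FAM-labelled products, HpaI digest, capillary electrophoresis. DMSO served as negative control and baseline.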

The nature of experiment [19]: ATG_TA_CIS: Attagene CIS-FACTORIAL HepG2 Assay for human TA Basal Promoter (AID 2282964). To be noted: HepG2 Attagene CIS-factorial TA basal promoter reporter; actives raise or lower the signal. The procedure, abridged:
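Multiplexed mRNA reporter assay, HepG2, 24 h. Reporter cDNA amplified, 6-FAM primer-extended, HpaI-cut, CE-sized; DMSO = negative control and baseline.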

The target of experiment [20] is Signal transducer and activator of transcription 3 (Homo sapiens) (UniProt P40763). The experiment is described as follows: ATG_STAT3_CIS: Attagene CIS-FACTORIAL HepG2 Assay for human Signal Transducer and Activator of Transcription 3 (STAT3) (AID 2282963). To be noted: HepG2, Attagene cis-factorial STAT3 reporter transcription; actives raise or lower the signal. The procedure, abridged:
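Endogenous STAT3-responsive cis-element activity was read in transiently transfected HepG2 cells after 24 h treatment. Reporter transcripts were quantified via RT-PCR and capillary electrophoresis, with DMSO as negative control and bidirectional curve fitting.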

Activity calls are given as the source filed them. The calls were made as follows: active = hit-call score of the fitted dose curve at least 0.9, where 1 is the maximum; inactive = score below 0.9.

Chain of Paired box protein Pax-6 (Homo sapiens) (P26367 whole entry, looked up): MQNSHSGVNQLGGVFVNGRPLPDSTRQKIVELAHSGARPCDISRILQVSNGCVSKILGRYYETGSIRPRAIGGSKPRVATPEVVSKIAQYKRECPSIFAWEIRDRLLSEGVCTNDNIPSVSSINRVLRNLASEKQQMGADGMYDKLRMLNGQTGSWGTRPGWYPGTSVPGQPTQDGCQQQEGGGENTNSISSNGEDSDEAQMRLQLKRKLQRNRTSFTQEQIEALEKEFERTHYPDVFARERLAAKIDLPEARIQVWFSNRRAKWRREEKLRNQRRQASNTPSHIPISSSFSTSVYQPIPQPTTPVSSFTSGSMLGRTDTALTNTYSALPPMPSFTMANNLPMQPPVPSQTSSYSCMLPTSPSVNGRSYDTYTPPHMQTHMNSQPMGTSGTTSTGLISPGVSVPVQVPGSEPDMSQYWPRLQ
Chain of Transcription factor Sp1 (Homo sapiens) (P08047 whole entry, looked up): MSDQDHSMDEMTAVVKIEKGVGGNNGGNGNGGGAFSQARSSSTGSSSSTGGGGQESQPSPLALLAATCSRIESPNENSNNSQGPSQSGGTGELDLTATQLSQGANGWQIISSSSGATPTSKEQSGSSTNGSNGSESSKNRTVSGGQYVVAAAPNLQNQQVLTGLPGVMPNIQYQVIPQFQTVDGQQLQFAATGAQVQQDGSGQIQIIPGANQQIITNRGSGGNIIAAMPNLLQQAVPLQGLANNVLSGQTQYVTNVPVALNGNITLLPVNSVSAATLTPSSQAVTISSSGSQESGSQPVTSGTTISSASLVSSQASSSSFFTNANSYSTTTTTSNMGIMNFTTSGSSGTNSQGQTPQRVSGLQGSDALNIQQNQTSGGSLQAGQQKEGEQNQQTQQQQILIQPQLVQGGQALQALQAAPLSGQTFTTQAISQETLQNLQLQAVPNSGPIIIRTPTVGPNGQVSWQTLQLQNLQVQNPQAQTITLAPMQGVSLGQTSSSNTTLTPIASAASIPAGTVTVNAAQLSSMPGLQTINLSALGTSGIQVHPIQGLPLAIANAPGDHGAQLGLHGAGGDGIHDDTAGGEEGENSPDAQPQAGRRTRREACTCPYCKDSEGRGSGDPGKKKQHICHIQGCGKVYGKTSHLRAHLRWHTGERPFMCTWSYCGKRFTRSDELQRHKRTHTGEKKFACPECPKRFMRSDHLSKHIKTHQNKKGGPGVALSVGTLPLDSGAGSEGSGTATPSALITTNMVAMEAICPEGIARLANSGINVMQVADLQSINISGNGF
Chain of Bile acid receptor (Homo sapiens) (Q96RI1 whole entry, looked up, the tested form may be a part): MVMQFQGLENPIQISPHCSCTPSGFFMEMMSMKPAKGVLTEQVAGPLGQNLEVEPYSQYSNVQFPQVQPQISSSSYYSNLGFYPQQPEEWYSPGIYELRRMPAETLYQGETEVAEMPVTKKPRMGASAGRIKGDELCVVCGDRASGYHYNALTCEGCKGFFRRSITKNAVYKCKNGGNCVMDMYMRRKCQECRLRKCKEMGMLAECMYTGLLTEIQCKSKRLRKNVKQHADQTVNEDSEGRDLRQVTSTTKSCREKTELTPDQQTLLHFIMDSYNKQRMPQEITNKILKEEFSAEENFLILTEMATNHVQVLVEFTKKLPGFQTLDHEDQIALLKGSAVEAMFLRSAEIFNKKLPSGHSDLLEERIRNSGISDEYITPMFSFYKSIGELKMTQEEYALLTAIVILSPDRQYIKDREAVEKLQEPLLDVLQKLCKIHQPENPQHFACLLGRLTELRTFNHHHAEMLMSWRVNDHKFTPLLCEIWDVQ
Chain of Heat shock factor protein 1 (Homo sapiens) (Q00613 whole entry, looked up): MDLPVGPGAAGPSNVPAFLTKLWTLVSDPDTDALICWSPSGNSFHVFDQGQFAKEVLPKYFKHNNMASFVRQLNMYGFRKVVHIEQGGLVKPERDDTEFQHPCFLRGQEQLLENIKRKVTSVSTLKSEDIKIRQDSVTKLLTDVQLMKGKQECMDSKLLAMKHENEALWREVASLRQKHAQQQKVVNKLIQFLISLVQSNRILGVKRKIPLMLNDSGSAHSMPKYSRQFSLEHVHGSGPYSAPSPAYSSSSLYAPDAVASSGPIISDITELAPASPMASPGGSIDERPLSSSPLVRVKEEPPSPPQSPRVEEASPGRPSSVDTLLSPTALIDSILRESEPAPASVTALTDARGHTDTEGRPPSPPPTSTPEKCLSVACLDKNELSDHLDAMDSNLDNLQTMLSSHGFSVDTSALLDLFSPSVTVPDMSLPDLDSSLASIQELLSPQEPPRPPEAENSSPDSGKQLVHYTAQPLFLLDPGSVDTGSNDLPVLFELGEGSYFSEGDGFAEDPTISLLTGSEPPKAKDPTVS
Chain of Hepatocyte nuclear factor 6 (Homo sapiens) (Q9UBC0 whole entry, looked up): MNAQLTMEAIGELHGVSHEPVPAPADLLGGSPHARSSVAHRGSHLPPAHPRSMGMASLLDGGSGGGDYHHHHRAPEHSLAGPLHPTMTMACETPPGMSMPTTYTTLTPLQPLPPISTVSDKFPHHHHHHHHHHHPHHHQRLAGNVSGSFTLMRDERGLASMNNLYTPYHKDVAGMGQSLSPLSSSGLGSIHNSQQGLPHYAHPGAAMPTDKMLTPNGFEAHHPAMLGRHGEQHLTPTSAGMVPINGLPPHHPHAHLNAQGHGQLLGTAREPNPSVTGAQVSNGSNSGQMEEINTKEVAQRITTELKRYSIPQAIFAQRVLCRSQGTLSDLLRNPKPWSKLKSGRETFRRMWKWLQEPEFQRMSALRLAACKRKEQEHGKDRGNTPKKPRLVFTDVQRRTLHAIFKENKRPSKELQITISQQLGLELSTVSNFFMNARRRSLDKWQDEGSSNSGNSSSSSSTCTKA
Chain of Hypoxia-inducible factor 1-alpha (Homo sapiens) (Q16665 whole entry, looked up): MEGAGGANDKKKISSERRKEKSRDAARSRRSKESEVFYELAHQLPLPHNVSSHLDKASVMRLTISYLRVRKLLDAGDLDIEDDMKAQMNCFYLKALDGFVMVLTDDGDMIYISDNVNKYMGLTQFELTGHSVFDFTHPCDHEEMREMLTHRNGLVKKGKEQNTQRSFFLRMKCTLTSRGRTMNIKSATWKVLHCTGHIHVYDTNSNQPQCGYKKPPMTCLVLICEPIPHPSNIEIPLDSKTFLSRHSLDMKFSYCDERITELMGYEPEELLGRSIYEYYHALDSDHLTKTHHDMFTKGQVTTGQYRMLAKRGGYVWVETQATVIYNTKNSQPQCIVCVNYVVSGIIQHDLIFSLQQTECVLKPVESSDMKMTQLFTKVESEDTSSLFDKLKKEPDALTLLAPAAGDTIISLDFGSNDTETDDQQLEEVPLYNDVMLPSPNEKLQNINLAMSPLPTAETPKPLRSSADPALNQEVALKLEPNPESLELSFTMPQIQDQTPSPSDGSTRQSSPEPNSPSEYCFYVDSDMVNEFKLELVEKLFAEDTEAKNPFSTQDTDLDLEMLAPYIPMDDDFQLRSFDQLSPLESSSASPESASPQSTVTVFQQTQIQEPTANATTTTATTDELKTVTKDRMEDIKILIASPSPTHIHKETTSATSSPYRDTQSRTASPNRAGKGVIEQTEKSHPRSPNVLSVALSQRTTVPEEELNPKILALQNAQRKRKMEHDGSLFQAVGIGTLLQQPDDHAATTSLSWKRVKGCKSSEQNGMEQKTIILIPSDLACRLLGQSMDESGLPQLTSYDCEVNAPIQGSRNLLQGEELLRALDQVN
Chain of Signal transducer and activator of transcription 3 (Homo sapiens) (P40763 whole entry, looked up): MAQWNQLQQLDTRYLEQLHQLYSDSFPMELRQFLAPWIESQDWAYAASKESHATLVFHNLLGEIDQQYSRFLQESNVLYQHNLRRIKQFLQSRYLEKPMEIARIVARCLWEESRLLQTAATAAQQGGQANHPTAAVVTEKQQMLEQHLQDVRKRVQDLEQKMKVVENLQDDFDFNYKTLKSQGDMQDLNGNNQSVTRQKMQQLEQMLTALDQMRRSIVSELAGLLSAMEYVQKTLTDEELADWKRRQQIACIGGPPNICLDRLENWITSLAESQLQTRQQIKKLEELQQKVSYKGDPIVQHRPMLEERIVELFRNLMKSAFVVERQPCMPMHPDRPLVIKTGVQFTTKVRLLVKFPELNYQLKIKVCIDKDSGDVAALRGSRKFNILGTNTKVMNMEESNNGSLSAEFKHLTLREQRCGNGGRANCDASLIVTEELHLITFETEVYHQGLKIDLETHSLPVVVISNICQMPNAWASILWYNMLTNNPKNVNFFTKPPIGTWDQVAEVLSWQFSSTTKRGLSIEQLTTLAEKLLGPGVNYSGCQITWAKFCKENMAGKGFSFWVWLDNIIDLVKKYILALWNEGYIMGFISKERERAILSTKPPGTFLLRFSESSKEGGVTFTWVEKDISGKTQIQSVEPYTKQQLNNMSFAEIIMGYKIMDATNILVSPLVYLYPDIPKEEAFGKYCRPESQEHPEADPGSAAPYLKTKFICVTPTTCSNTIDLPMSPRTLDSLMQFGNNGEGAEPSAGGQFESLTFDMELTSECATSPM

Take `CC(C)CCCC(C)CCO` (configuration not stated): the outcome in [1], in experiment [2], in experiment [3], in [4], in [5] and in [6] was inactive. The compound was classed as inactive in experiment [7], in [8], in experiment [9], in [10], in experiment [11] and in [12]. Further, the outcome in experiment [13], in [14], in [15], in [16], in experiment [17] and in experiment [18] was inactive. In addition, the outcome in [19] was inactive.
Take `C=C(C)CCCC`: the compound was classed as inactive in experiment [1], in experiment [2], in [3], in [4], in experiment [5] and in experiment [6]. Besides, the outcome in experiment [7], in [8], in experiment [9], in experiment [10], in [11] and in experiment [12] was inactive. Further, the outcome in experiment [13], in [14], in experiment [15], in experiment [16], in [17] and in experiment [18] was inactive. The result in [20] was inactive.
On to `Nc1cc([N+](=O)[O-])cc(Cl)c1O`, for which the outcome in [1], in [2], in [3], in experiment [4], in [5] and in [6] was inactive. Further, the outcome in [7], in [8], in [9], in experiment [10], in experiment [11] and in experiment [12] was inactive. For the same compound, the call in experiment [14], in [15], in [16], in experiment [17], in experiment [18] and in experiment [20] was inactive. Moreover, the compound was called inactive in experiment [19]. Also, the half-maximal activity concentration (AC50) in [13] was 5.15 µM (active).
On to `CCCCCCCCCCCC(=O)Cl`, for which the call in experiment [1], in [2], in experiment [3], in [4], in experiment [5] and in [6] was inactive. For the same compound, the outcome in experiment [7], in experiment [8], in experiment [9], in experiment [10], in experiment [11] and in [12] was inactive. The call in [13], in [15], in [16], in [17], in [20] and in experiment [19] was inactive. Moreover, the AC50 in experiment [14] was 49.9 µM (active); in [18], 41.2 µM (active).
`CCC(C)CO` (configuration not stated): the result in experiment [1], in experiment [2], in experiment [3], in experiment [4], in [5] and in experiment [6] was inactive. In addition, the compound was classed as inactive in experiment [7], in experiment [8], in [9], in [10], in experiment [11] and in [12]. The compound was classed as inactive in experiment [13], in [14], in experiment [15], in experiment [16], in [17] and in experiment [18]. In experiment [19], the call was inactive.
Take `CCCCOC(=O)C(C)O` (configuration not stated): the compound was classed as inactive in [1], in experiment [2], in experiment [3], in experiment [4], in [5] and in experiment [6]. Besides, the compound was classed as inactive in experiment [7], in experiment [8], in experiment [9], in experiment [10], in experiment [11] and in experiment [12]. Besides, the outcome in experiment [13], in [14], in [15], in experiment [16], in experiment [17] and in experiment [18] was inactive. Further, the compound was called inactive in experiment [20] and in experiment [19].
On to `O=C(O)C(F)(F)OC(F)(F)C(F)(F)OC(F)(F)C(F)(F)OC(F)(F)F`, for which the call in experiment [1], in [2], in [3], in [4], in experiment [5] and in [6] was inactive. In addition, the call in [7], in experiment [8], in [10], in experiment [11], in experiment [12] and in [13] was inactive. Moreover, the outcome in experiment [15], in experiment [16], in experiment [17], in experiment [18], in experiment [20] and in [19] was inactive. Further, the AC50 in experiment [9] was 104 µM (active); in experiment [14], 36.4 µM (active).

Source of the values: PubChem BioAssay (EPA / NIEHS).
